Screens from PubChem BioAssay.
HEK293 tox – cytotoxicity counter-screen for GLP-1 receptor inverse agonists; HEK293 cAMP-luciferase reporter cells, luminescence, 24 h; Potency, µM (highest dose often 38.3 µM), actives largely listed as inhibitors; 0.13% of 410,000 active;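 note: loss of luciferase light is scored as toxicity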
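A 23 nL compound transfer followed 12 hours of cell culture at 37 deg C; exposure then lasted 24 hr. Luciferase assay detection reagent was dispensed and plates read for luminescence after a 12 min room-temperature wait.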
BRCA1 expr act – BRCA1 expression activation; MCF7-BRCA1-FFLuc reporter, luminescence, 48 h; response scale: scaled: vehicle 0%, 10 µM genistein 100%; Potency, µM (doses to about 46.1 µM), usual class: activators; 1.1% of 380,000 active; AID 624202; note: nearly all actives have a fitted effect of over 80% in size
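Activators of BRCA1 expression were detected as increased firefly luciferase luminescence in engineered MCF7 cells after 48 h compound incubation. Signals were scaled to genistein 10 microM as full activation.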
GLP1R ag – activates the human GLP-1 receptor; P43220; HEK293 GLP-1R CRE-luciferase, luminescence, 4-6 h; cells express a hypersensitive GLP-1R form; Potency, µM (doses to about 45.6 µM), usual class: activators; 0.007% of 380,000 active
Target sequence (P43220 whole entry, looked up): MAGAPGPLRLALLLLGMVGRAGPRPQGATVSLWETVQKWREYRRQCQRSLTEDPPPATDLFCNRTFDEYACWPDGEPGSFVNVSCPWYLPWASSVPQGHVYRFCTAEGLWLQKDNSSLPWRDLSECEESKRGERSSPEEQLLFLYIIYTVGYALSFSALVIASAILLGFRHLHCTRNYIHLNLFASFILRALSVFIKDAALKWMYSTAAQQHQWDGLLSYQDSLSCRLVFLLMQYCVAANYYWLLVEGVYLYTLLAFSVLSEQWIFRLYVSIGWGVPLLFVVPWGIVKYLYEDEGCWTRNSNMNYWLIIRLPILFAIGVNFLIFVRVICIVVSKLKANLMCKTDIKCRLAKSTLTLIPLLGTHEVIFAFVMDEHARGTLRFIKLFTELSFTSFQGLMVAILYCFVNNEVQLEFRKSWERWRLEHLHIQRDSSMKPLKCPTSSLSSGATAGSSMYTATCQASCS
Mito fusion act – inhibitors of mitochondrial division or activators of mitochondrial fusion; S. cerevisiae fusion-defective mutant growth rescue, CellTiterGlo 48 h; Potency, µM (top dose mostly 46.1 µM), hits mostly activators; 0.23% of 320,000 active; note: nearly all actives have a fitted effect of over 45% in size
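S. cerevisiae fusion-defective temperature-sensitive mutants (e.g. fzo1-1, mgm1-5) grown 48 h at 37C in YPEG (ethanol/glycerol non-fermentable) medium with 23 nl compound per well; growth rescue read as CellTiterGlo luminescence.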
GLP-1R inv ag – GLP-1 receptor (human) inverse agonism | 1.6% of 410,000 active | P43220 | Potency, µM (highest dose often 38.3 µM), usual class: inhibitors | HEK293 GLP-1R CRE-luciferase, luminescence, 24 h; GLP-1R form is constitutively active; note: nearly all actives have a fitted effect of over 55% in size
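Seeding at 200 cells/uL, 12 h culture, 24 hr compound treatment, then luciferase reagent and a luminescence read; cells are HEK293 stably expressing a constitutively active GLP-1R plus cAMP-responsive luciferase.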
Numbers stand for hits; n = inactive; u = inconclusive; x = not tested or not shown; [ ] = remark or other dose. Compounds with a hit are over-represented: about 2.8% of the library has one in this group of screens. Calls come from the whole dose curve; as a rule, active = well fitted curve in the direction sought with a large enough effect; inconclusive = small, poorly fitted or top-dose-only effect, or another doubt; inactive = no such curve, though single readings can be large; an effect the other way counts as inactive or inconclusive.

SMILES	HEK293 tox	BRCA1 expr act	GLP1R ag	Mito fusion act	GLP-1R inv ag
CC1CCCN(C(=O)CN2CCC(c3nc4ccc(Cl)cc4[nH]3)CC2)C1 (centres undefined)	n	n	n	n	u
COc1cc(C(=O)N(C)C2CCCN(Cc3ccccc3F)C2)cc(OC)c1OC (centres undefined)	n	n	n	n	n
CCCCc1ccc(NC(=O)C2CCCO2)cc1 (centres undefined)	n	1.4µM	n	n	n
CCOc1ccccc1OCC(=O)OCC(=O)Nc1ncc(Cl)cc1Cl	n	n	n	n	n
CC1CCCN(CCCNC(=O)c2cc3c(s2)-c2ccccc2OC3)C1 (centres undefined)	n	n	n	n	8.91µM
CCOC(=O)/C(=N\Nc1cc(Cl)ccc1Cl)N1CC(C)OC(C)C1 (centres undefined)	n	n	n	n	n
CCOC(=O)COc1ccc(Br)cc1/C=C/c1[nH]c(=O)[nH]c(=O)c1[N+](=O)[O-]	u	n	n	n	10µM
COc1ccc(NS(=O)(=O)c2cccc(-c3nnc(-c4ccccc4)o3)c2)cc1	n	n	n	12.6µM	n
CCOC(=O)c1snc(C(=O)NC2CCCCC2)c1N	n	7.08µM	n	n	u
COc1ccc(C(=O)Cc2cc3cccc(OC)c3oc2=O)cc1	n	15.8µM	n	n	n
O=C(Nc1nnc(-c2ccccc2)o1)C1CCCCC1	n	n	n	n	n
Cc1ccc(NC(=O)c2ccc3c(c2)NC(=O)CS3)nc1	n	7.94µM	n	n	n
COc1ccc2cc(/C=N/O)c(Cl)nc2c1	n[0.307 µM]	7.9µM	n	n	n[0.307 µM]
O=C1C(NS(=O)(=O)c2cccs2)=C(N2CCOCC2)C(=O)c2ccccc21	n	n	n	n	n
CS(=O)(=O)N(CCc1ccccc1)CC(=O)Nc1ccc(OCc2ccccc2)cc1	n	n	n	n	11µM
CCOC(=O)C1CCCN(C(=O)CCc2nnc(-c3ccc(C(C)=O)s3)o2)C1 (centres undefined)	n	13µM	n	n	n
COc1ccc(C(=O)NC(=S)N2CCN(c3ccccc3OC)CC2)cc1	4.47µM	n	n	n	u
CCC(C)(C)C1CCC2(CC1)NC(=O)N(CC(=O)NCCCc1ccccc1)C2=O (centres undefined)	n	n	n	n	u
Cc1cccc(C(=O)Nc2ccc(C(=O)Nc3ccc(O)cc3)cc2)c1	u	n	n	n	2.82µM
Fc1cccc(/C=C2\CCCC3=C2NC(=S)NC3c2cccc(F)c2)c1 (centres undefined)	n	n	n	n	10µM
COc1cc(/C=C/c2sc3ccccc3[n+]2CCCS(=O)(=O)[O-])ccc1O	10µM	u	n	n	n
CC(C)Oc1ccc2ccccc2c1C=O	n	n	n	n	n
COc1n[nH]c(C(=O)Nc2cc(F)ccc2C)c1[N+](=O)[O-]	n	n	n	7.1µM	n
Cc1ccc(N=C2SC(C(=O)Nc3ccc(OC(F)(F)F)cc3)C(N)=C2C(=O)Nc2c(C)cc(C)cc2C)cc1 (centres undefined)	u	n	n	n	2.82µM
Cc1oc2ccc(O)cc2c1C(=O)c1ccc(F)cc1	n	11.2µM	n	x	n
SMILES	HEK293 tox	BRCA1 expr act	GLP1R ag	Mito fusion act	GLP-1R inv ag
Cn1c(CN2CCCCC2)nc2cc(NC(=O)c3ccccc3)ccc21	n	n	n	n	n
Cc1onc(-c2ccccc2Cl)c1C(=O)NC(=S)Nc1ccccc1F	u	n	n	n	u
Cc1ccccc1NC(=O)c1sc2nc(N3CCOCC3)c3c(c2c1N)CCCC3	n	n	u	n	n
Cc1cc(C)cc(NC(=O)Nc2cc(-c3ccccc3)nn2C)c1	n	n	n	n	8.9µM
CCn1cc(CN2CCN(Cc3ccc(C)o3)C(CCO)C2)c2ccccc21 (centres undefined)	n	n	n	n	u
O=C(COc1ccccc1/C=C\c1[nH]c(=O)[nH]c(=O)c1[N+](=O)[O-])Nc1ccccc1	n	n	n	n	n
COc1ccc(OC)c(Nc2c3ccccc3nc3ccccc23)c1	n	n	n	n	11.2µM
COc1ccc(OCc2cc(=O)c3ccc4c(c3o2)C=CC(C)(C)O4)cc1OC	n	n	n	x	n
Clc1ccc(C[n+]2csc3ccccc32)cc1	n	n	n	11µM	u
CCOc1ccccc1CN1CCc2nc(N3CCN(c4ccccc4F)CC3)ncc2C1	n	x	x	x	10µM
